Compound activity: PubChem BioAssay, several laboratories
Sampled rows, rich in hits. Any-hit rate of the full collection: about 4%.
Rv3671c protease – inhibitors of M. tuberculosis serine protease Rv3671c; P9WHR9; inhibition, % at 5.96 µM; 320,000 tested, 0.048% active; in the data active = inhibition above about 38%;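 also: extracellular domain of Rv3671c used as enzyme; 0% = enzyme with DMSO and 100% = no enzyme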
Mtb bLac sens – beta-lactam sensitization of Mtb H37Rv. M. tuberculosis H37Rv growth with meropenem, percent inhibition. inhibition, % at 25 µM. AID 434955. 330,000 tested, 0.27% active; call rule not given here;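 also: growth measured after seven days incubation then overnight dye step; 0% = bacteria only wells and 100% = bacteria with antibiotic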
GDH-TPI counter-1 – counter-screen for M. tuberculosis FBA inhibitors: GDH-TPI coupled enzymes; GDH-TPI coupled enzyme counterscreen, NADH absorbance; inhibition, % at 4.8 µM; 360,000 tested, 1.2% active; in the data active = inhibition above about 30%;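 also: 0% = DMSO wells and 100% = wells lacking the enzyme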
UGM FP inh – inhibitors of M. tuberculosis UDP-galactopyranose mutase; P9WIQ1; purified UGM, fluorescence polarization probe displacement; inhibition, % at 10 µM; 320,000 tested, 0.06% active; AID 504406; in the data active = inhibition above about 10%, passing the limit was not always enough
RecA splice inh – Mtb RecA intein splicing inhibition | inhibition, % (no concentration beside the values) | cell-free RecA intein splicing, fluorescence | P9WHJ3 | 290,000 tested, 0.75% active; in the data active = inhibition above about 30%;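 also: 0% = vehicle wells and 100% = reference inhibitor control wells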
Mtb FBA inh – inhibitors of M. tuberculosis fructose-bisphosphate aldolase | P9WQA3 | purified M. tuberculosis FBA, fluorescence read-out | inhibition, % at 1 µM | 360,000 tested, 2.3% active | AID 588726;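 also: 0% = vehicle and 100% = reference inhibitor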
Target sequence (P9WQA3 whole entry, looked up): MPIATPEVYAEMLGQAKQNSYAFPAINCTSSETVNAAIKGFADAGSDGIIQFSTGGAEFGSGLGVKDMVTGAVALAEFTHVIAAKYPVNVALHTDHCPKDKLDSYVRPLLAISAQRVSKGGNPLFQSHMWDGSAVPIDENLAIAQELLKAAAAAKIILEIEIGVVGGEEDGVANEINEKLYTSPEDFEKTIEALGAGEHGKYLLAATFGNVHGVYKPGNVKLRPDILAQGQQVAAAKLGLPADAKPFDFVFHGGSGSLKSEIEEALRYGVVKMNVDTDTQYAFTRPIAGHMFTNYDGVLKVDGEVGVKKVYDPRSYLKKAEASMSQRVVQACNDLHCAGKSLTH
Mtb FBA confirm – Mtb FBA inhibition, confirmed | shares compounds with Mtb FBA inh | purified M. tuberculosis FBA, fluorescence read-out | inhibition, % at 1 µM | 5,600 tested, 78% active;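 also: 0% = vehicle wells and 100% = reference inhibitor wells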
GDH-TPI counter-2 – GDH-TPI inhibition counter-screen for FBA inhibitors. GDH-TPI coupled enzyme counterscreen, fluorescence. 5,600 tested, 81% active. shares compounds with Mtb FBA inh. inhibition, % at 1 µM; in the data active = inhibition above about 10%
Starred values were filed as active, the others as inactive; i = inactive; u = inconclusive; x = no result given; + = active, no number. Rule as the data show it, unless noted: active = inhibition above about 27%; inactive = the rest.

SMILES | Rv3671c protease | Mtb bLac sens | GDH-TPI counter-1 | UGM FP inh | RecA splice inh | Mtb FBA inh | Mtb FBA confirm | GDH-TPI counter-2
CCN(CC(=O)Nc1c(F)cccc1F)C(=O)COc1ccc2c(C)cc(=O)oc2c1 | -12.0 | -8.9 | 12.7 | -0.6 | x | 29.9* | 123.4* | 109.3*
CCCCN(CC)CCNC(=O)c1cc2c(=O)n(C)c3ccccc3c2s1 | -4.7 | -3.5 | 15.1 | -0.4 | -0.8 | 49.4* | 180.9* | 144.4*
N#CCSc1n[nH]c2nc3c(c(=O)n12)C1(CCCCC1)Cc1ccccc1-3 | 6.7 | 1.6 | 2.6 | -1.6 | 5.1 | 28.4* | -0.7 | -2.9
COc1cc2[nH]c(-c3cccc(F)c3)cc(=O)c2cc1OC | -1.4 | 32.3 | -3.5 | 1.5 | 0.9 | 28.0* | 82.0* | 64.2*
CCOC1OC(=O)C(Cl)=C1Nc1ccccc1C (configuration not stated) | -5.8 | 98.4 | -3.3 | 1.5 | -1.6 | -4.9 | x | x
Cc1c(S(=O)(=O)N(C)C2CCCCC2)c(=O)n(C)c(=O)n1C | -0.6 | -9.9 | -2.5 | -1.7 | -0.3 | -0.8 | x | x
COc1cccc(NC(=O)C2(C)CCN2C(=O)CC2CC2)c1 (configuration not stated) | x | x | 1.8 | x | x | 5.1 | x | x
Cc1ccccc1C=Nc1ccccc1C(N)=O | 1.0 | -3.5 | 8.0 | 2.3 | -6.4 | 49.6* | 71.5* | 57.1*
O=c1cc(CCl)nc(Cc2c(Cl)cccc2Cl)[nH]1 | 4.3 | 92.4 | -1.1 | 1.1 | 0.8 | -1.3 | x | x
COC(=O)c1cn(C(=O)c2cc(Cl)ccc2Cl)c2ccccc12 | -3.5 | -3.7 | 7.1 | 1.8 | 0.0 | 0.8 | x | x
Nc1c(C(=O)NCc2ccccc2)c2nc3ccccc3nc2n1CCCN1CCOCC1 | 8.1 | 99.4 | 7.8 | -0.8 | -383.7 | 58.4* | 146.2* | 113.6*
Cc1cccc2c(C(=O)O)cc(-c3cccnc3)nc12 | -12.4 | -3.9 | 4.5 | 1.8 | -1.5 | 6.0 | x | x
O=Cc1ccc(N2N=C(c3ccccc3)CC2c2ccccc2)cc1 (configuration not stated) | -5.0 | 3.6 | 7.0 | 0.2 | -170.9 | 86.3* | 135.7* | 89.5*
Nc1cccc2c3c(oc12)CCCC3 | 2.6 | 67.1 | 0.7 | 1.3 | 0.9 | -1.9 | x | x
CCCc1cc(=O)oc2cc(C)cc(OCC(=O)N3C[C@H]4C[C@@H](C3)c3cccc(=O)n3C4)c12 | x | x | 9.7 | x | x | 41.6* | 167.2* | 127.0*
Cc1cc(C)c(CN2CCC(N3CCC(C(=O)NCC4CCCO4)CC3)CC2)cc1C (configuration not stated) | -5.8 | 3.6 | -0.4 | 0.4 | 1.2 | -4.1 | x | x
O=C(Nc1cccc2ccccc12)N1CC=CCC1 | -2.4 | 43.4 | -6.3 | -1.2 | -1.1 | 40.4* | 5.4 | 2.8
CCCCOc1ncnc2c1[nH]c1ccc(C)cc12 | -5.8 | -7.1 | -3.8 | -0.6 | x | 38.3* | -6.6 | -3.9
O=C(CCNC(=O)c1ccc(Br)cc1)NCC1COc2ccccc2O1 (configuration not stated) | -2.6 | u | 4.1 | 0.2 | 1.7 | 2.1 | x | x
COC(=O)c1oc2ccc(Cl)cc2c1N | -16.3 | -3.8 | 15.0 | 1.2 | -1.5 | 67.3* | 6.8 | 1.6
Cc1cc(C)c2c(N)c3cccc(C)c3nc2n1 | -2.6 | 3.8 | 4.8 | -0.5 | i | 65.5* | 133.2* | 110.9*
CCN(c1ccccc1)S(=O)(=O)c1ccc(C(=O)N(C)CCc2ccc(OC)c(OC)c2)cc1 | -11.4 | -11.4 | -4.5 | 3.7 | 3.2 | 6.4 | x | x
Cc1cccc(NS(=O)(=O)c2ccccc2)n1 | -6.4 | 3.3 | 2.2 | -0.1 | -0.6 | 29.1* | 69.2* | 59.2*
COc1ccc(-c2cc(N3CCCC3)n3ncnc3n2)cc1 | -0.5 | -3.2 | 18.2 | 2.3 | 3.2 | 6.2 | x | x
CCCN1CCN(C(c2cc3cc4c(cc3[nH]c2=O)OCO4)c2nnnn2C(C)(C)C)CC1 (configuration not stated) | -4.3 | -7.0 | 12.2 | 2.4 | -7.1 | 65.6* | 57.6* | -3.0
CS(=O)(=O)c1ccc2nc(NC(=O)c3cccc(NS(=O)(=O)c4ccc(F)c(F)c4)c3)sc2c1 | -160.8 | 55.5 | 9.8 | -2.7 | -1.3 | 29.0* | 150.6* | 138.8*
Cn1c(=O)c2cc(NC(=O)NCCc3cccs3)ccc2n1C/C=C/c1ccccc1 | x | x | 18.1 | x | x | 65.3* | 1.2 | -3.5
CCNC(=O)C1(C)CCN(C(=O)c2cccc(OC(F)(F)F)c2)C1 (configuration not stated) | x | x | -4.0 | x | x | 2.0 | x | x
